Out of some 48,000 compounds screened, about 13,000 (27%) showed an effect of 50% or more. Some of the results follow.

In this assay the test system is Wolbachia pipientis. The experiment in a line: Anti-Wolbachia Cell-Based Screen. The format is functional. The arrangement: scale not given: in the data most compounds retested in dose-response had high values. The following applies: 5 µM.
Take `C1CC(CN2CCO[C@H]3[C@H](OCC4CC4)CC[C@@H]32)CCO1.O=C(O)C(F)(F)F`: the “Percent Effect” value is reported as -2.542%. With `CC(NC(=O)N1CCCN(Cc2cccs2)CC1)c1cccnc1` (stereo not given) the figure was -8.61%. The value for `COC(=O)c1sccc1S(=O)(=O)NCCC(O)c1ccoc1` (stereo not given) was 6.712%; that for `Cc1c(-c2ccccc2)ncn1CC(c1cccnc1)N1CCOCC1` (stereo not given) was 2.3%; that for `CC(C)N(C)Cc1cnc2n1CCN(CCc1ccccc1)C2.O=C(O)C(F)(F)F.O=C(O)C(F)(F)F` was 1.323%. For the compound `CN(Cc1cc(Cl)c2c(c1)OCO2)Cc1cscn1`, the “Percent Effect” value is recorded as 1.61%. Turning to `O=C(NCc1ccco1)[C@H]1C[C@H]2OCC[C@H]2N(S(=O)(=O)C2CC2)C1`, the “Percent Effect” value was -11.11%.

Take `N#Cc1cc2n(n1)CCN(C(=O)CCc1c[nH]c3ccccc13)C2`: the “Percent Effect” value amounted to -21.25%.

`Cc1nc2c(c(NCC3Cc4ccccc4CN3C)n1)CCNCC2` (stereo not given): the “Percent Effect” value is reported as -7.174%.

On to `Cc1cc(CN2CCN(c3ccnc(-c4ccccc4)n3)CC2)no1`, for which the “Percent Effect” value came out at 122.7%. With `O=C(O)C(F)(F)F.O=C1CC2(CCCCN2C(=O)c2ccncc2)CN1CC1CC1` (stereo not given) the figure was 106.2%. With `COCCn1ccc(NC(=O)Nc2cccc(C#N)c2)n1` the figure was 15.59%; with `COCCc1noc(Cn2c(=O)[nH]c3ccccc32)n1`, 95.59%. The value for `CC(C(=O)Nc1ccnn1C(C)C)N1CCN(Cc2ccon2)CC1` (stereo not given) was 9.174%; that for `OCCOCCN1CCCC1c1cccc(Cl)c1` (stereo not given) was -3.053%. Consider `CC(=O)Nn1ccc2c(nnc3c(-c4ccc(F)cc4)cnn32)c1=O`, for which the “Percent Effect” value is recorded as 91.05%.

As to `O=C(N[C@@H]1CNCCC[C@H]1O)c1ccc(OCCN2CCOCC2)cc1`, the “Percent Effect” value is listed as 0.8179%. With `O=C(O)C(F)(F)F.O=C(c1cocn1)N1CC[C@H]2OCC[C@@]2(COc2ncccc2F)C1` the figure was 4.073%. Consider `Cc1ccc(C(=O)NCCNS(C)(=O)=O)c(=O)[nH]1`, for which the “Percent Effect” value was 2.203%.

For the compound `COc1ccccc1-n1nc(C(C)C)nc1Cc1nnc(N)s1`, the “Percent Effect” value came to 123.2%. The value for `CS(=O)(=O)CCN1C[C@H](NC(=O)c2cnc(O)cn2)[C@@H](C2CC2)C1` was 5.128%.

`COc1ccc([C@@H]2CN(Cc3cccnc3N)C[C@H]2N(C)C)cc1`: the “Percent Effect” value came out at 89.74%.

Take `O=C(CCCn1ccnc1)N1CCC2(CC1)[C@H](O)C[C@@H]2OCCO`: the “Percent Effect” value is recorded as 0.2303%. With `CS(=O)(=O)N1CCC(Oc2ccc(C(=O)NC3CCOC3)cc2Cl)CC1` (stereo not given) the figure was 6.025%; with `Cc1occc1C(=O)Nc1cc(N2CCNC2=O)ccc1Cl`, -16.86%; with `Cc1cc(C(=O)N2CCC(C)CC2)ccc1NS(C)(=O)=O`, 7.517%. As to `Cc1cccc(C2(CNC(=O)CCN3C(=O)CCC3=O)CCCC2)c1`, the “Percent Effect” value was 3.863%.

Turning to `CCc1n[nH]c(C2CN(C(=O)c3ccc(Cl)cn3)CCO2)n1` (stereo not given), the “Percent Effect” value is on record as 105.2%. The value for `CN(C)C1CCC2(CCN(Cc3cccnc3)CC2)c2ccccc21.O=C(O)C(F)(F)F.O=C(O)C(F)(F)F.O=C(O)C(F)(F)F` (stereo not given) was 103.9%. For the compound `Cc1csc(CN(C)C(=O)Nc2cc(F)cc(N3CCCC3)c2)n1`, the “Percent Effect” value is listed as 1.916%. With `CN1CCCC2(CCN(C(=O)CCn3cncn3)C2)C1=O` (stereo not given) the figure was -41.8%.

In the case of `CNC(=O)c1cc2c(nc1NCC(C)C)CCN(S(=O)(=O)C1CC1)CC2`, the “Percent Effect” value was -0.7375%. The value for `O=C(NCC1CCN(Cc2ccsc2)CC1)NC1CC1` was 4.525%; that for `CN1CCC2(CCN(C(=O)c3ccccc3)CC2)C1` was -23.98%. The value for `CC(=O)NCCn1ccc(-c2ccccn2)n1` was 104.5%; that for `CS(=O)(=O)NC1CCCN(Cc2ccccn2)C1` (stereo not given) was -8.857%; that for `CN(CCO)C[C@@H]1CN(C(=O)c2cccc(OC(F)F)c2)C[C@@H]1CO` was 95.7%. With `Cn1c2c(c(=O)n1C)CN(C(=O)c1ccco1)CCC2` the figure was 0.5105%. As for `COc1cc(N2C[C@@H]3COC[C@]3(COc3ccccn3)C2)ncn1.O=C(O)C(F)(F)F.O=C(O)C(F)(F)F`, the “Percent Effect” value is listed as 106%. In the case of `CCc1nn(C)c(Cl)c1CN1C[C@@H](NC(=O)N(C)C)[C@H](C(C)C)C1`, the “Percent Effect” value is reported as 3.461%.

As for `CCN(C)c1ccc(C(=O)NCCCc2ccccn2)cn1`, the “Percent Effect” value is reported as 1.401%. Consider `Cc1ccccc1OCCSc1nnc(CC2CCS(=O)(=O)C2)n1C` (stereo not given), for which the “Percent Effect” value is on record as 3.275%. With `O=C(NC1(C(=O)O)CCCC1)C1Cc2cc(F)ccc2O1` (stereo not given) the figure was -1.866%; with `COCC[C@]1(O)CCN(c2ncc(Cl)cc2F)C[C@H]1C`, -5.057%. With `Cc1ccn(CCC(=O)NCCc2ccco2)n1` the figure was 109.8%; with `CNc1cc(C)nc(N2CCN(Cc3ccccc3)CC(O)C2)n1` (stereo not given), 10.53%; with `CCN(CC)CC[C@H]1CN(C(=O)c2ccc(F)cc2)CC[C@H]1CC(=O)O`, 0.9693%. On to `CCCSc1ncccc1C(=O)NCc1ccc(S(N)(=O)=O)cc1`, for which the “Percent Effect” value amounted to 120.7%. The value for `CCN(CC)CCn1cc(NC(=O)Nc2ccccc2OC)cn1` was 2.741%; that for `Cc1ccc(CN2Cc3nnn(C)c3C(COCCN(C)C)C2)s1.O=C(O)C(F)(F)F.O=C(O)C(F)(F)F` (stereo not given) was 3.026%; that for `COc1ccc(-c2nc(CN3CCCC3Cn3cccn3)no2)cc1` (stereo not given) was 1.848%. With `COCC(=O)N1CCCn2c(CN3CCCC3=O)nnc2C1` the figure was 88.29%; with `Cc1ccc(Oc2ncccc2C(=O)O)c(C)c1`, 113.8%; with `Cc1ccc(C(=O)N2Cc3c(CN4CCCCC4)nn(C)c3C2)cc1C.O=C(O)C(F)(F)F`, -1.924%. With `COc1ccc(-c2cn[nH]c2)cc1CNC1CCCC1`, the “Percent Effect” value is listed as -15.21%. With `CCn1cnnc1CNC(=O)NC(C)C(C)C` (stereo not given), the “Percent Effect” value is -4.455%. With `Cn1ccnc1CN1CCC2(CC1)CN(CC1CC1)C(=O)CO2` the figure was -0.08379%; with `Cn1ccc(C(=O)NC2CCC23CCN(C(=O)C2CCOCC2)CC3)c1` (stereo not given), -10.05%; with `Fc1cccc2ncnc(NCC3(N4CCOCC4)CCSC3)c12` (stereo not given), -8.869%. The value for `CC(NC(=O)CN(C)S(C)(=O)=O)c1ccc(F)cc1` (stereo not given) was -21.23%; that for `O=c1cc(CN2CCCC2)nc2n1CCCN(Cc1ccoc1)C2` was 85.96%.

With `CCN1CCCC(c2nc(O)c3cc(C)ccc3n2)C1` (stereo not given), the “Percent Effect” value was determined as 115.3%.

`O=C(O)C(F)(F)F.O=C(c1ccco1)N1C[C@H]2CCCN(Cc3cccs3)[C@H]2C1`: the “Percent Effect” value was found to be -3.839%. The value for `CCc1nccn1CCCNc1nccc(-c2c(C)nn(C)c2C)n1` was 0.4363%; that for `CCOCC1c2c(cnn2C)CCN1C(=O)c1cc(C)on1.O=C(O)C(F)(F)F` (stereo not given) was 118%; that for `O=C(NC1CCCCC1)N1CCC(N2Cc3ncccc3C2=O)CC1` was 2.597%. As for `CC(C)(C)n1ncc2c(=O)[nH]c(N3CCN(CCO)CC3)nc21`, the “Percent Effect” value is on record as 1.466%. Take `CNc1ncc(C(=O)N2CC[C@@](O)(C3CCOCC3)[C@H](C)C2)cn1`: the “Percent Effect” value is given as -7.674%.

As for `O=C(O)c1cccc(C2CCCN(S(=O)(=O)C3CC3)C2)c1` (stereo not given), the “Percent Effect” value is listed as 5.769%.

With `c1cncc(CNc2ncnc3c2CCN(Cc2ccsc2)CC3)c1`, the “Percent Effect” value is -11.45%. In the case of `CC(C)NC(=O)CCNC(=O)c1cc(Br)cn1C(C)C`, the “Percent Effect” value is recorded as 8.916%. The value for `CN(C)S(=O)(=O)N1CCC(Cn2cccn2)CC1` was 2.027%; that for `CS(=O)(=O)c1ccc2c(c1)N(C(=O)c1cccc(F)c1)CCC2` was 5.094%. For the compound `CC(C)COCC(NC(=O)Cc1ccn[nH]1)c1ccco1` (stereo not given), the “Percent Effect” value was -5.318%. The value for `Cc1cccc(NS(=O)(=O)c2cnn(C)c2)c1C#N` was -6.698%; that for `CCN1CC(C(=O)N(C)Cc2ccon2)CC1=O` (stereo not given) was 8.13%.

Regarding `CC(C)NS(=O)(=O)c1ccccc1CNCc1cccc(O)c1`, the “Percent Effect” value is reported as -3.142%. With `Cc1ncc(CN2CCC(c3ccnn3C)CC2)n1-c1ccccc1` the figure was 4.232%; with `Cc1cc(CN2CCCC(Cn3cncn3)C2)no1` (stereo not given), 117%. With `CS(=O)(=O)CCCNc1cccc(COC2CCCCC2)c1` the figure was 108.4%. The value for `O=C(O)C(F)(F)F.O=C1NCC[C@]12CN(Cc1nccs1)C[C@H]2c1ccccc1` was -4.824%. On to `Cc1nc2c(c(NC(C)C)n1)CCN(C(=O)c1cc[nH]n1)CC2.O=C(O)C(F)(F)F`, for which the “Percent Effect” value is -4.947%. With `CCC[C@@H]1CN(Cc2cnc3c(S(C)(=O)=O)cnn3c2)C[C@H]1N(C)C` the figure was -11.35%; with `CC(C)c1cn(CC(=O)NC2CC(=O)N(CCc3ccccc3)C2)nn1` (stereo not given), 94.88%; with `CC(Cc1ccc2c(c1)OCO2)c1cn(CCc2c[nH]cn2)nn1` (stereo not given), -4.802%.

`Cn1cc(-c2cnc(N3CCOCC3)nc2)cc1C(=O)O`: the “Percent Effect” value is -1.361%.

Take `Cc1cc(C)n(C2CCCN(C(=O)c3ccc(N(C)C)nc3)C2)n1` (stereo not given): the “Percent Effect” value amounted to 99.92%. With `Cc1ncsc1CCN(C)C(=O)c1c(O)cccc1O` the figure was -0.9599%; with `COC(=O)c1ccc(CN2CCC(c3n[nH]c(C)n3)CC2)s1`, 96.4%. With `CN(Cc1cncnc1)[C@@H]1CN(C(=O)c2ccco2)[C@@H]2CCCO[C@H]12.O=C(O)C(F)(F)F`, the “Percent Effect” value is reported as 99.89%. Take `Cc1cn(CC(=O)NCC(=O)NC2CC2)c2ccccc12`: the “Percent Effect” value was -10.11%. For `Cc1cccc(NC(=O)CCC(=O)NCC(=O)c2ccccc2F)c1`, the “Percent Effect” value came to -5.456%. With `O=C1N(CCc2ccccc2)CCCC12CCN(C(CO)CO)C2` (stereo not given) the figure was -2.358%. In the case of `COCCN1CCN(CCCS(C)(=O)=O)CC1C` (stereo not given), the “Percent Effect” value is given as 0.5325%. The value for `O=c1oc(-c2ccccc2)nn1CN1CCC(N2CCCCC2)CC1` was -11.85%. The value for `Cc1occc(=O)c1OCc1noc(C(=O)NCC2CC2)n1` was 118%; that for `CCOc1ccc(CN(CCOC)c2nc(C)nc3oc(C)nc23)cc1` was -12.59%; that for `CC(O)CN(CC(=O)NC(=O)NC1CC1)c1ccccc1` (stereo not given) was 10.44%. Turning to `O=C(c1ccco1)N1CCc2ncnc(NCc3ccccn3)c2CC1`, the “Percent Effect” value stood at -3.443%. For `OCC1(Cc2ccc(Cl)cc2)CCN(Cc2cccnc2)CC1`, the “Percent Effect” value is given as -27.42%.

The values above are taken from ChEMBL document CHEMBL3988442, “University of Dundee, Small-Polar-MMV Screening Library” (2021).
